# PLC-gamma1 inh: PLC-gamma1 (human) inhibition, primary screen. purified PLC-gamma1, fluorogenic substrate, fluorescence. 0.84% of 370,000 active. AID 720700. inhibition, % at 12.2 µM; in the data active means inhibition above about 9.5%
# PLCb3 inh: PLC-beta3 (human) inhibition, primary screen. Q01970. inhibition, % at 12.2 µM. 0.18% of 370,000 active. AID 720704. Purified PLC-beta3, fluorogenic substrate, fluorescence; in the data active means inhibition above about 11%
# sPLA2-III inh: Blocks human group III sPLA2 activity. Q9NZ20. AID 743126. inhibition, % at 12.2 µM. 0.56% of 370,000 active. QFRET BODIPY PC-A2 liposome hydrolysis, fluorescence;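 active means inhibition above mean plus 3 SD of compounds lying within the high and low control bounds, cut at about 19% in these data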
# ADAM10 inh: inhibits human ADAM10; recombinant ADAM10, EDANS/DABCYL FRET peptide cleavage, 3 h; inhibition, % at 7 µM; 0.62% of 370,000 active; AID 720582;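 active means inhibition above a per-campaign cutoff equal to the mean of compounds falling between control-based bounds plus 3 SD, cut at about 20% in these data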
# ADAM17 inh: ADAM17 inhibition, QFRET primary screen. P78536. recombinant ADAM17, EDANS/DABCYL FRET peptide cleavage. inhibition, % at 6.95 µM. 0.83% of 370,000 active. AID 720648;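 active means inhibition above the mean of compounds lying between control limits plus 3 SD, set per campaign, cut at about 8.5% in these data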
# proKLK7 act: activates the human kallikrein-7 zymogen. AID 652039. purified proKLK7, EDANS-DABCYL substrate fluorescence; 100% is mature enzyme control, 0% vehicle. activation, % at 7 µM. 0.9% of 370,000 active. P49862;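 active means activation above the mean of all tested compounds plus 3 SD, computed per campaign excluding outliers beyond control limits, cut at about 13% in these data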
# Target sequence (P49862 whole entry, looked up): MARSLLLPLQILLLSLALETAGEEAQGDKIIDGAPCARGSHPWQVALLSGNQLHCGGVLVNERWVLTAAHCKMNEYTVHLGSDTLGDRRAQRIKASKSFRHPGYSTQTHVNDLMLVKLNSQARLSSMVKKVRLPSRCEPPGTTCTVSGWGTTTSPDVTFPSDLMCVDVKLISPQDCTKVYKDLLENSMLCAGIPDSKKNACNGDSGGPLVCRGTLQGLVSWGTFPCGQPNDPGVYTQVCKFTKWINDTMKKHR
# proKLK7 act conf: proKLK7 activation, confirmation; shares compounds with proKLK7 act; purified proKLK7, EDANS-DABCYL substrate fluorescence; scaled: vehicle 0, mature enzyme 100; activation, % at 7 µM; 68% of 3,200 active; AID 686949;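 active means activation, as change over the incubation, above the mean of all tested compounds plus 3 SD, cut at about 13% in these data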
# EDANS-DABCYL int: fluorescence interference counter-screen for KLK7 activators. EDANS-DABCYL substrate fluorescence interference, no enzyme, 4 h; solvent 0%, active enzyme control 100%. shares compounds with proKLK7 act. activation, % at 7 µM. 80% of 3,200 active;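 active means activation above the all-compound mean plus 3 SD, ignoring values outside control-based bounds, cut at about 4.8% in these data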;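 further: value is the 4 h activation minus the activation read at time zero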
# Numbers stand for hits; – = inactive; · = no result shown. This is a sample that favours compounds with a hit; in the whole collection about 3.4% have one here.
SMILES,PLC-gamma1 inh,PLCb3 inh,sPLA2-III inh,ADAM10 inh,ADAM17 inh,proKLK7 act,proKLK7 act conf,EDANS-DABCYL int
COc1c2ccoc2nc2c(OC)c(OC[C@@H](O)C(C)(C)O)ccc12,–,–,–,–,–,24.4,37.0,40.4
COc1ccc(-c2coc3cc(O)ccc3c2=O)cc1,–,–,–,–,–,–,·,·
CSc1nnc(-c2nnc(SC)n2-c2ccccc2)n1-c1ccccc1,–,–,–,–,–,–,·,·
Cc1ccc(OCC(=O)N2CCN(c3ccc([N+](=O)[O-])c(N4CCOCC4)c3)CC2)cc1,–,–,–,–,–,–,·,·
COc1cccc2[nH]c3c(=O)[nH]cnc3c12,–,–,–,–,–,12.6,–,14.1
CC1(C)CC(=O)c2c(nc(SCC(=O)Nc3nsc(-c4ccccc4)n3)c(C#N)c2-c2ccccc2)C1,–,–,–,–,–,–,·,·
COc1cccc2c(NCc3ccccc3)nc(-n3c(N)nc4ccccc43)nc12,–,–,–,–,–,·,·,·
CCc1nnc(NC(=O)CSc2nc(C)cc(C)c2C#N)s1,–,–,–,–,–,13.7,81.9,80.1
CCN1CCN(C(=S)Nc2ccc(Cl)cc2Cl)CC1,–,–,–,–,–,–,·,·
COc1ccc(S[C@]2(C(=O)NCCc3ccccc3)CC(=O)N[C@@H]2c2ccc(OC)cc2)cc1,–,–,–,–,–,–,·,·
C=CCOC(=O)N1CCN(C(=O)c2ccc3nc(C)n(C4CCCC4)c3c2)CC1,–,–,–,–,–,–,·,·
Cc1ccc(-c2cc(-c3nnc(SCC(=O)N4CCOCC4)n3N)[nH]n2)cc1,–,–,–,–,–,–,·,·
CC(C)CCNC(=O)COc1ccc2c(c1)C(=O)CC(C)(C)O2,–,–,–,–,–,40,35,47
COc1ccc(CNCC#Cc2cccnc2)c(OC)c1,–,–,–,–,–,–,·,·
N=c1c(C(=O)NCCN2CCOCC2)cc2c(=O)n3ccccc3nc2n1CCc1ccccc1,–,–,–,–,–,24,–,11
Cc1ccc(C2C3=C(CC(C)(C)CC3=O)N(CCN3CCOCC3)C3=C2C(=O)CC(C)(C)C3)cc1,–,–,–,–,–,17,–,10
CNC(=S)NNC(=O)c1cccn(Cc2ccc(Cl)cc2Cl)c1=O,–,–,–,–,–,15.2,29.7,41.6
CNC(=S)NNC(=O)c1cccn(Cc2cccc(C(F)(F)F)c2)c1=O,–,–,–,–,–,28.1,89.0,84.1
CCOc1ccc(-n2c(SCC(=O)Nc3cccc4ccccc34)nnc2-c2ccncc2)cc1,–,–,–,–,–,–,·,·
COc1ccc(C(=O)N2CCCCC2c2cc(C(=O)Nc3ccc(OC)cc3C)no2)cc1 (stereo not given),–,–,–,–,–,–,·,·
Cn1c(=O)c2cc(NC(=S)NC3CC3)ccc2n1Cc1ccccc1,–,–,–,–,–,16,–,14
N#CCSc1ccc2nc(-c3ccccc3)cn2n1,–,–,–,–,–,16,32,32
O=Cc1ccc(/C=C2\c3ccccc3C(=O)N2c2ccccc2)o1,–,–,–,–,–,34,62,59
O=c1[nH]c2cc3c(cc2cc1CN(Cc1nnnn1CC1CCCO1)C1CCCC1)OCO3 (stereo not given),–,–,–,–,–,–,·,·
CC(=O)NC(Cc1ccc2c(c1)OCO2)C(=O)N1CCCN(C(C)=O)CC1 (stereo not given),–,–,–,–,–,–,·,·
SMILES,PLC-gamma1 inh,PLCb3 inh,sPLA2-III inh,ADAM10 inh,ADAM17 inh,proKLK7 act,proKLK7 act conf,EDANS-DABCYL int
CCc1cc2c(=O)nc3n(c2s1)Cc1ccccc1/C3=C(/O)c1ccc(F)cc1,–,–,–,–,–,23.4,64.5,67.7
COc1c2ccoc2nc2c(OC)c(OCC(OC(C)=O)C(C)(C)O)ccc12 (stereo not given),–,–,–,–,–,18.5,13.3,13.4
NC(=O)c1ccsc1NC(=O)COC(=O)c1cc(Cl)ccc1O,–,–,–,–,–,76,90,91
CC[C@]12c3[nH]c4cc(-c5ccco5)ccc4c3CCN1C(=O)[C@@H](CC(=O)NCCCN(C)C)C[C@@H]2C(=O)N1CCN(C(=O)c2ccco2)CC1,–,–,–,–,–,84,47,63
Cc1cccc(NC(=O)Nc2nc3ncccn3c2-c2ccc(F)cc2)c1,–,–,–,–,–,–,·,·
COc1ccc(-c2csc(NC(=O)c3ccc(S(=O)(=O)N4CCc5ccccc5C4)cc3)n2)c(OC)c1,–,–,–,–,–,55,59,79
CCc1cc(=O)oc2c3c(cc(OCC(=O)NCc4ccccn4)c12)OC(C)(C)CC3,–,–,–,–,–,20.0,–,–
CN(C)S(=O)(=O)c1ccc(-c2cn3ccccc3n2)cc1,–,–,–,–,–,29.6,22.4,30.6
COC(=O)c1scc2c(=O)cc(C(F)(F)F)[nH]c12,–,–,–,–,–,59,76,83
O=c1[nH]cnc2nc(-c3ccccc3)c(-c3ccccc3)nc12,–,–,–,–,–,29,29,30
COc1ccc(-c2nnc(N(C)C(=O)C3CCOC3)s2)cc1 (stereo not given),–,–,–,–,–,–,·,·
CCc1nn(CC(=O)NCCN2CCN(C)CC2)c(=O)c2cc3c(OC)cccc3n12,–,–,–,–,–,34.5,26.7,33.6
Cc1cccc(C)c1-n1nnnc1C1c2ccccc2OCC(=O)N1Cc1ccc(F)cc1 (stereo not given),–,–,–,–,–,–,·,·
Cc1c(NC(=O)C2CCCN(S(=O)(=O)c3ccc(Cl)s3)C2)c(=O)n(-c2ccccc2)n1C (stereo not given),–,–,–,–,–,–,·,·
Cc1ccc(S(=O)(=O)Nc2ccc3[nH]ccc3c2)cc1,–,–,–,–,–,–,·,·
Cc1cc(C)[n+](-c2ccc(F)cc2)c2[nH]c(=O)[nH]c(=O)c12,–,–,–,–,–,38,63,68
N#CCn1cc(/C=N/NC(=O)c2cc3c(ccc4ccccc43)o2)c2ccccc21,–,–,–,–,–,35,–,–
COC(=O)C1CN(C2CCCC2)CCS(=O)(=O)N1Cc1ccccc1 (stereo not given),–,–,–,–,–,–,·,·
Nc1ccc2c(C(F)(F)F)cc(C(F)(F)F)nc2n1,–,–,–,–,–,38.1,46.9,42.2
Cc1csc(NC(=O)c2ccc(COc3cccc(F)c3)o2)n1,–,–,–,–,–,–,·,·
O=C(NCCc1ccccc1)OCc1cn(Cc2c(F)cccc2F)nn1,–,–,–,–,–,–,·,·
CC(C)C(CCNC1CCN(C)CC1)c1ccc(Cl)cc1 (stereo not given),–,–,–,–,–,–,·,·

# Source: PubChem BioAssay (The Scripps Research Institute Molecular Screening Center)
